Measurements: PubChem BioAssay AID463173 (ICCB-Longwood Screening Facility, Harvard Medical School, 2010)
Out of some 52,000 compounds screened, about 4,300 (8.3%) were called active. The entries come from a sample that favours actives as a whole. A number with no mark means an inactive call. Rule as the data show it: active = survival mostly below about 52% (no sharp cut-off); inactive = mostly above about 56%.

tested on: DeltatarO mutant; experiment: S. aureus survival, RN4220 and DeltatarO strains – OD600, teichoic acid synthesis inhibitors, primary screen (AID 463173); settings: S. aureus RN4220 wild type/DeltatarO growth, OD600, 18 h, stronger effect = lower value, screened at 18.75 µg/mL (by protocol)

SMILES | survival
CCn1c(C(=O)Nc2ccccc2C(=O)OC)cc2sc(Cl)cc21 | 31% (active)
O=C1CCCc2cc(S(=O)(=O)N3CCCC(C(=O)Nc4ccc(F)c(Cl)c4)C3)ccc2N1 (stereo not given) | 70%
Cc1cc(C)n(CCc2nc3c4ccccc4nc(N4CCN(c5cccc(C)c5C)CC4)n3n2)n1 | 86%
COc1ccc(-c2cc(-c3ccccc3)nc3c2COc2ccc(F)cc2-3)cc1 | 73%
Cc1cccc(OCCCCn2c(C3CC(=O)N(c4ccc(C)cc4C)C3)nc3ccccc32)c1 (stereo not given) | 47%
O=[N+]([O-])c1ccc(S(=O)(=O)N2CCn3cccc3C2c2ccc(Br)cc2)cc1 (stereo not given) | 75%
Cc1ccc(C)c(NC(=O)CSc2ncc(S(=O)(=O)c3ccc(C)c(Cl)c3)c(=O)[nH]2)c1 | 66%
Cc1ccccc1CN1c2ccccc2-c2nc(SCC(=O)Nc3cc(F)ccc3F)ncc2S1(=O)=O | 89%
COc1ccc(-n2nc3ccc(NC(=O)c4ccc(-c5cc(Cl)ccc5Cl)o4)cc3n2)cc1 | 40% (active)
Cc1cccc(NC(=O)CSc2nc3c(sc4ccccc43)c(=O)n2CCCC(=O)NC2CCCC2)c1 | 87%
O=C(Nc1cccc(-n2cnnn2)c1)c1ccccc1 | 95%
Cn1nc(C(=O)N2CCN(c3cccc(Cl)c3)CC2)c2c1-c1ccccc1S(=O)(=O)C2 | 37% (active)
CCC1CN(C(=O)NCc2ccc(F)cc2)c2cc(Cl)ccc2O1 (stereo not given) | 39% (active)
Cc1cc(C)cc(OC(C)C(=O)Nc2c(C(=O)c3ccccc3)oc3ccccc23)c1 (stereo not given) | 17% (active)
CCC(=O)C1=C(c2ccc(F)cc2)N(C(=O)CC)n2cnnc2S1 | 128%
Cc1cccc(C)c1-n1ncc(C(=O)NCCN2CCOCC2)c1C1CCN(C(=O)OC(C)(C)C)CC1 | 101%
CCN1C(=O)C2(c3ccccc31)c1c(oc3ccc(C)cc3c1=O)C(=O)N2CCCOC(C)C (stereo not given) | 49%
CC(C)Nc1ccc(-c2nc(-c3ccccn3)no2)cc1[N+](=O)[O-] | 38% (active)
CCCOc1ccc(C2C(=O)N(C3CCCCC3)CC(=O)N2C2CCCCC2)cc1OC (stereo not given) | 91%
Cc1cccc(CC(=O)N2CC(=O)Nc3ccc(F)cc3C2c2ccccc2)c1 (stereo not given) | 53% (active)
Cc1ccc(-c2noc(CNC(=O)COc3cc(C)c(Br)c(C)c3)n2)cc1 | 80%
Cc1cc(C)cc(OCCSc2nc(-c3cccs3)nc3cc(=O)[nH]n23)c1 | 67%
N#C/C(=C\c1ccc(-c2cccc(Cl)c2)o1)C(N)=O | 99%

SMILES | survival
Cc1nn(C(=O)c2ccc(Cl)cc2)c(C)c1S(=O)(=O)N1CCOCC1 | 91%
CCOCCc1nn2c(=O)cc(COC(=O)c3ccc4c(c3)OCO4)nc2s1 | 128%
O=C(CNCC1CCCO1)Nc1ccccc1-n1cccc1 (stereo not given) | 70%
CC(=O)c1ccc(NC(=O)c2ccc(NC(=O)CCS(=O)(=O)c3cccs3)cc2)cc1 | 69%
O=C(CNC(=O)c1ccc(F)cc1)OCc1cc(=O)n2nc(C3CC3)sc2n1 | 81%
CC(=O)C1=C(c2cccc([N+](=O)[O-])c2)N(C(C)=O)n2c(nnc2-c2ccc(C)cc2)S1 | 89%
Cc1ccc(-c2cc(C(=O)NCc3cnn(C)c3)c3cc(Br)ccc3n2)cc1 | 51%
CCOC(=O)c1ccc(N2C(=O)c3n[nH]c(-c4cccs4)c3C2c2cccc(OC)c2)cc1 (stereo not given) | 97%
CNC(=O)C1CCC(Cn2c(=O)c3sccc3n(CC(=O)NCc3ccc(F)cc3)c2=O)CC1 (stereo not given) | 73%
O=C(CSc1nnc(-c2cccs2)o1)Nc1cccc(C(F)(F)F)c1 | 47% (active)
O=C(CN1CCCN(Cc2cccc(F)c2)S1(=O)=O)Nc1ccc2c(c1)OCCO2 | 80%
COc1ccc(CNC(=O)c2cc3c(=O)n(Cc4cccs4)ccc3nc2C)cc1 | 37% (active)
COc1cc(NC(=O)N2CCc3c(sc4c3CCCC4)C2c2ccccc2)cc(OC)c1OC (stereo not given) | 103%
COc1ccccc1N1CCN(c2nc3ccc(C)cc3nc2-n2nc(C)cc2C)CC1 | -5% (active)
Cc1cc(C)cc(-n2cnc3cc(C(=O)NC4CCCCCC4)ccc32)c1 | 95%
CCC(=O)Nc1sc2c(c1C(=O)Nc1ccc(OC)cc1)CCC(C(C)(C)C)C2 (stereo not given) | 13% (active)
COc1ccc(-c2nc(SCC(=O)N3CCN(c4ccc(F)cc4)CC3)n[nH]2)cc1 | 88%
COc1ccc(-c2ccc(CCC(=O)O)n2-c2ccccc2O)cc1 | 124%
CC(C)c1ccc2oc(-c3ccc(NC(=O)c4cc5ccccc5o4)cc3)nc2c1 | 48%
CCC(=O)N1c2ccccc2CC1C(=O)NCCc1ccc(C)cc1 (stereo not given) | 75%
Cn1c(=O)n(C)c2cc(NC(=O)C(F)(F)F)ccc21 | 94%
Cc1ccc(NC(=O)Nc2ccc3nc(N4CCN(C)CC4)cc(C)c3c2)cc1F | 96%
COc1cccc(C(=O)Nc2ccccc2-c2nc(-c3ccc(C)cc3)no2)c1 | 48% (active)

SMILES | survival
OC1(C#CCN2CCCCCC2)CCCCC1 | 93%
Cc1ccccc1CNC(=O)CCSCc1cnn(-c2ccccc2)c1-n1cccc1 | 64%
Cc1sc2ncn(CC(=O)N3CCN(c4ccccc4)CC3)c(=O)c2c1S(=O)(=O)N1CCN(c2ncccn2)CC1 | 126%
O=C(NC12CC3CC(CC(C3)C1)C2)c1cncc(O)c1 | 90%
O=C(CSc1ccccc1)N1CCc2c([nH]c3ccccc23)C1c1ccc(F)cc1 (stereo not given) | 76%
COc1ccccc1-c1noc(-c2ccc(N(C)Cc3ccccc3)c([N+](=O)[O-])c2)n1 | 36% (active)
Cc1ccc(NC(=O)Cn2c(=O)oc3cc(S(=O)(=O)N4CCCCCC4)ccc32)cc1Cl | 93%
Cc1ccc(S(=O)(=O)N2CCc3cc(C(=O)Nc4ccc(C)c(C)c4)ccc32)cc1 | 60%
CCc1nn(CC(=O)NCc2ccccc2)c(=O)c2cccn12 | 69%
Cc1cc(N2CCN(C)CC2)nc2ccc(NC(=O)Nc3ccc(F)cc3F)cc12 | 73%
CN(C)c1ccc(/C=C(/NC(=O)c2ccccc2)C(N)=O)cc1 | 86%
CCS(=O)(=O)c1oc(-c2ccc(F)cc2)nc1S(=O)(=O)c1ccc(Br)cc1 | -5% (active)
COc1ccc(-n2c(SCC(=O)c3ccccc3)nc3c([nH]c4ccccc43)c2=O)cc1 | 98%
COc1ccc(C(=O)Nc2nnc(SCc3cc(=O)n4cccc(C)c4n3)s2)cc1 | 72%
Cc1ccc(NC(=O)COCc2cc(-c3cccs3)on2)cc1Cl | 57%
O=C(c1cn(CCOc2ccccc2F)c2ccccc12)C1CCCCC1 | -2% (active)
CCCCCn1c(=O)[nH]c2cc(C(=O)N3CCN(c4ccccc4)CC3)ccc2c1=O | 68%
CCOc1ccc(N2CC(c3nc4ccccc4n3CCCOc3ccc(OC)cc3)CC2=O)cc1 (stereo not given) | 44% (active)
Cc1sc(-n2cccc2)c(C(C)NC(=O)Nc2ccccc2Cl)c1C (stereo not given) | 61%
Cc1cccc(NC(=O)c2c(NC(=O)c3ccco3)sc3c2CCC(C(C)(C)C)C3)c1 (stereo not given) | 85%
COc1ccc(C2=NC(C)(C)N(CC(=O)Nc3cccc(C)c3)C2=O)cc1 | 76%
COC(=O)c1cc2oc3ccccc3c2n1Cc1ccc(C)cc1 | 93%
Cc1ccc2cccc(NC(=O)c3ccc(-c4cccc(Cl)c4)o3)c2n1 | 49% (active)

SMILES | survival
CCCc1nn2c(=O)cc(COC(=O)c3cccc(NC(=O)COc4ccc(F)cc4)c3)nc2s1 | 99%
O=C(NCc1cccs1)c1nn(-c2ccccc2)nc1CO | 84%
Cc1oc(-c2ccc(C(=O)NCCc3ccc(Cl)cc3)cc2)nc1CSc1ccccc1 | 83%
CCOc1cccc2cc(-c3nc4sc5c(c4c(=O)[nH]3)CCC(C(C)(C)C)C5)c(=O)oc12 (stereo not given) | 79%
CC1CCC2(CC1)Nc1ccccc1S2 (stereo not given) | 105%
Cc1cccc(NC(=O)c2cc(S(=O)(=O)N3CCCCCC3)cn2C)c1C | 67%
COc1cccc(CNC(=O)c2cc(S(=O)(=O)N3CCCCC3)cn2C)c1 | 0% (active)
Cc1c(C(=O)OCc2ccccc2)[nH]c2c1C(=O)CC(c1ccc(C(C)(C)C)cc1)C2 (stereo not given) | 91%
Cc1ccc(NC(=O)c2ccco2)c(OCc2cc(=O)n3cc(C)sc3n2)c1 | 102%
CCOC(=O)c1noc2nc(C)n(CC(=O)Nc3cccc(OC)c3)c(=O)c12 | 108%
Cc1ccc(C)c(CN2C(=O)c3ccccc3S(=O)c3ccc(C(=O)NCc4ccco4)cc32)c1 (stereo not given) | 72%
O=C(CSc1ncc(CO)n1Cc1ccccc1)Nc1nc2ccccc2s1 | 122%
Cc1cc(C)c(NC(=O)Cn2c(=O)n(CC(=O)NCc3ccccc3Cl)c(=O)c3sccc32)c(C)c1 | 171%
CCCCn1cc(S(=O)(=O)c2ccc(C)c(C)c2)c(=O)c2cc(F)c(N3CCN(C)CC3)cc21 | 101%
Cc1ccc(C(c2nnnn2C2CCCC2)N2CCc3ccccc32)cc1 (stereo not given) | 100%
CCc1ccc(NCc2cc3cc4c(cc3n(CC(=O)Nc3ccc(C)cc3)c2=O)OCO4)cc1 | 89%
COC(=O)Cn1c(SCCOc2ccccc2Cl)nc2ccccc21 | 42% (active)
CCOC(=O)C1=CN(O)/C(=C\N=O)C=C1 | 78%
CC(C)c1nn2c(=O)cc(COC(=O)C3CCCCC3)nc2s1 | 94%
O=c1c2cn[nH]c2nc(SCc2cccc(Br)c2)n1-c1ccc(Cl)cc1 | 122%
Cc1ccc(-n2nc(CO)c(C(=O)NC(C)CCCc3ccccc3)n2)cc1C (stereo not given) | 94%
